# In the library only some 3.6% were active in any assay of this set; here they are far more common.
# HSP90 inh = HSP90 inhibitors, primary screen, cell lysate, luminescence; Rabbit reticulocyte lysate, luciferase refolding luminescence, 3 h; hit rate 0.91% among 290,000; inhibition, % at 5.6 µM;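 active means inhibition above the screen-wide mean plus 3 SD, computed separately per campaign, cut at about 16% in these data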;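 further: 0% = DMSO wells and 100% = 60 µM geldanamycin wells; inhibitors lower the luminescence because luciferase stays unfolded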
# KKLEB tox = cytotoxicity in KKLEB CF airway cells, primary screen, cytotoxicity control for CF NF-kB inhibitor project, cell-based, uHTS, fluorescence assay plates; KKLEB CF airway cells viability, ATPlite luminescence, overnight; active compounds read low; cells stimulated with P. aeruginosa culture filtrate; activity change (cytotoxicity), % at 5 µM; hit rate 0.36% among 360,000; AID 602141, 2011;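 active means corrected activity change at or below -50% at 5 µM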
# LGR2 antag = inhibitors of bursicon-induced LGR2 CRE-luciferase signal, primary screen, cell-based, HEK293, CRE-luciferase reporter, bursicon stimulation; Drosophila bursicon receptor LGR2 (rickets); bursicon-stimulated, 4 h; inhibition, % at 9.99 µM; hit rate 0.35% among 380,000; AID 720647, 2013;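 active means drop in luminescence signal, shown as inhibition above about 50% in the replicate tests, limit read from the data, passing the limit was not always enough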;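 further: agonist challenge used bursicon conditioned medium at about half maximal strength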
# Peg3 prom inh-1 = Peg3 promoter-driven luciferase inhibitors, primary screen, cell-based, HeLa, luciferase luminescence; AID 588405, 2011; HeLa PEG-Prom luciferase reporter, overnight; inhibition, % at 20 µM; hit rate 1.7% among 360,000;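 active means inhibition of at least 50% at 20 µM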
# CF NFkB inh = inhibitors of PAF-induced NF-kB signaling, primary screen, cell-based, GFP fluorescence, uHTS. hit rate 0.86% among 360,000. inhibition, % at 5 µM. KKLEB NF-kB-GFP reporter, GFP fluorescence overnight;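 active means at least 50% inhibition at 5 µM, scaled per plate between neutral and stimulator controls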;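 further: PAF is a Pseudomonas aeruginosa culture filtrate used as stimulus; plate controls were PAF-stimulated DMSO wells for no effect and unstimulated DMSO wells for full effect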
# Mdm2-MdmX inh = inhibitors of human Mdm2-MdmX association, primary screen, cell-based, luminescence, split luciferase, SaOS-2, uHTS; Protein Mdm4 (Homo sapiens) + E3 ubiquitin-protein ligase Mdm2 (Homo sapiens), …; SaOS-2 split-luciferase Mdm2/MdmX complementation; inhibition, % at 8 µM; hit rate 3% among 330,000; AID 485346, 2010;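 active means inhibition of at least 50% at 8 µM in the primary screen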
# Target sequence (O15151 whole entry, looked up): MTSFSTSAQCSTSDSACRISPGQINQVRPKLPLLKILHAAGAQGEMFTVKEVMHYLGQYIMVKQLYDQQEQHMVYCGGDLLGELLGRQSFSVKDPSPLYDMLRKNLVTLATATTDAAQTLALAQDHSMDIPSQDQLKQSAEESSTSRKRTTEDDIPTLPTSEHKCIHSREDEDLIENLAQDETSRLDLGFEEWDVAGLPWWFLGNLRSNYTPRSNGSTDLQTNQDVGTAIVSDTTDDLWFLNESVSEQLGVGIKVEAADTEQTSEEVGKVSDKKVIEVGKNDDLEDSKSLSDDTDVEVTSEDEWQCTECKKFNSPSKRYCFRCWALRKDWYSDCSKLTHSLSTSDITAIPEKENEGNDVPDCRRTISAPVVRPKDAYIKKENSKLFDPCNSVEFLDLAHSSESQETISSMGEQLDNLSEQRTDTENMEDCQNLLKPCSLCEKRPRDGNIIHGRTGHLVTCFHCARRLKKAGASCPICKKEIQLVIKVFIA
# Target sequence (Q00987 whole entry, looked up): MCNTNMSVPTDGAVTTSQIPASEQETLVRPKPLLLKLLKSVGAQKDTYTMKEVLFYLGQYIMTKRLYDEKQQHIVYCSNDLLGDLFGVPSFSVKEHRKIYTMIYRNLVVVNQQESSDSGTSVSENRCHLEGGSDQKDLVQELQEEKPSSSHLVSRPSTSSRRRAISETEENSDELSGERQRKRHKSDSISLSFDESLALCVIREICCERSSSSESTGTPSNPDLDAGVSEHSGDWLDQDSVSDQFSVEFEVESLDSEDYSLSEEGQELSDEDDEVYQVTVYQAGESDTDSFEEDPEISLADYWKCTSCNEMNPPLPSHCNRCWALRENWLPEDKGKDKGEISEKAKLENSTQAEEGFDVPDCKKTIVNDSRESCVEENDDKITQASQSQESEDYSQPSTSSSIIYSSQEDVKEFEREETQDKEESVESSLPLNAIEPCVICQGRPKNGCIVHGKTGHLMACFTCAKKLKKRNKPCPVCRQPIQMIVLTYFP
# Peg3 prom inh-2 = Peg3 promoter reporter inhibitors, retest, confirmation, cell-based, HeLa, luciferase reporter, single concentration; shares compounds with Peg3 prom inh-1; inhibition, % at 20 µM; AID 602417, 2012; HeLa PEG-Prom luciferase reporter, luminescence, overnight; hit rate 84% among 1,300;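 active means at 20 µM dose, 40% or more inhibition averaged across four replicates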
# CF NFkB conf = inhibitors of PAF-induced NF-kB signaling, retest, confirmation, cell-based, GFP fluorescence, single concentration. shares compounds with CF NFkB inh. KKLEB CF airway cells, overnight. hit rate 64% among 1,300. inhibition, % at 5 µM; in the data active means inhibition above about 40%;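 further: stimulus PAF is a Pseudomonas aeruginosa filtrate and not platelet activating factor; plate controls were DMSO wells with stimulus for no effect and unstimulated DMSO wells for full effect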
# The depositor's hits bear a star; ? = inconclusive; . = not tested or not shown.
SMILES,HSP90 inh,KKLEB tox,LGR2 antag,Peg3 prom inh-1,CF NFkB inh,Mdm2-MdmX inh,CF NFkB conf,others
COC(=O)[C@H]1[C@H](CO)[C@H]2Cn3c(ccc(-c4ccccc4)c3=O)[C@@H]1N2CC1CCOCC1,.,.,4.8,.,.,.,.,
O=C1NCN(c2ccccc2)C12CCN(C(c1cccs1)c1nnnn1Cc1ccccc1)CC2 (centres undefined),.,-2.4,10.2,50.0*,-11.0,.,.,Peg3 prom inh-2=40.5*
COC(=O)[C@H]1[C@H](CO)[C@H]2Cn3c(ccc(C4=CCCCC4)c3=O)[C@@H]1N2C(=O)Cc1ccccn1,.,.,-8.9,.,.,.,.,
COC(=O)[C@@H]1[C@@H](CO)[C@@H]2Cn3c(ccc(-c4ccccc4)c3=O)[C@H]1N2S(=O)(=O)c1ccccc1C,.,.,13.6,.,.,.,.,
COc1ccc(C(c2nnnn2-c2ccc3c(c2)OCCO3)N2CCC(n3c(=O)[nH]c4ccccc43)CC2)cc1 (centres undefined),.,5.0,12.0,62.5*,61.0*,.,35.0,
COC(=O)[C@H]1[C@H](CO)[C@H]2Cn3c(cccc3=O)[C@@H]1N2C(=O)C1CCCC1,.,.,19.0,.,.,.,.,
C/C=C/c1ccc(C2[C@@H]3CN(Cc4cccc(F)c4)C[C@H]2N3)cc1 (some centres undefined),.,.,1.1,.,.,.,.,
CC(=O)OC1(C)CC(C)C(=O)C(C(O)CC2CC(=O)NC(=O)C2)C1 (centres undefined),.,-43.6,.,105.4*,80.6*,.,114.1*,Peg3 prom inh-2=97.8*
COc1ccc(N2C(=O)CC(N3CCC(n4c(=O)[nH]c5ccccc54)CC3)C2=O)cc1 (centres undefined),-4.0,-15.8,.,9.4,-0.6,2.9,.,
CCCN1[C@@H]2Cn3c(ccc(-c4cccc(C(=O)N(C)C)c4)c3=O)[C@H]1[C@@H](C(=O)OC)[C@@H]2CO,.,.,5.3,.,.,.,.,
COc1c2c(cc3c1OCO3)CCN(C)C2,.,-34.4,1.3,-8.3,-10.3,-17.5,.,
O=C1NC(=S)NC(=O)C1=Cc1cccn1-c1ccc(O)cc1,0.9,2.1,.,70.8*,25.5,.,.,Peg3 prom inh-2=49.1*
CC(=O)OC1CC[C@]2(C#N)[C@H]3CC[C@]4(C)[C@H](C5C=CC(=O)O5)CCC4(O)C3CCC2(O)C1 (some centres undefined),-0.4,-15.1,7.5,75.6*,22.1,11.3,.,Peg3 prom inh-2=86.6*
CCCCn1nnnc1C(CCSC)N1CCC(n2c(=O)[nH]c3ccccc32)CC1 (centres undefined),.,9.3,13.9,51.8*,-23.3,.,.,Peg3 prom inh-2=67.8*
CCC1(OC(=O)CN)C(=O)OCc2c1cc1n(c2=O)Cc2cc3ccccc3nc2-1 (centres undefined),3.7,-33.5,96.4*,83.5*,79.2*,.,.,Peg3 prom inh-2=72.6*
Cc1ccccc1CN1Cc2cnnn2-c2ccccc2C1C#N (centres undefined),.,-11.2,?,95.3*,38.4,.,.,Peg3 prom inh-2=98.0*
COC(=O)C(O)(c1c(C)[nH]n(-c2ccccc2)c1=O)C(F)(F)F (centres undefined),3.5,2.3,.,19.8,10.5,-3.2,.,
COc1cc2c(c(OC)c1O)-c1ccc(OC)c(=O)cc1C(NC(=O)C(F)(F)F)CC2 (centres undefined),.,-22.8,5.8,-19.3,51.0*,.,87.4*,
COCC(=O)N1[C@@H]2c3ccc(C4=CCCC4)c(=O)n3C[C@H]1[C@H](CO)[C@H]2C(=O)OC,.,.,-15.6,.,.,.,.,
COc1ccc(-n2nnnc2C(CCc2ccccc2)N2CCC(n3c(=O)[nH]c4ccccc43)CC2)cc1 (centres undefined),.,-16.7,101.5*,98.8*,75.0*,.,88.2*,
CC12CC(=O)C3C(CCC4CC(=O)C=CC43C)C1CCC2=O (centres undefined),.,18.8,14.5,1.5,65.9*,.,5.0,
COc1ccc(C#Cc2ccc([C@H]3[C@@H](CO)N4CCCCN(C(=O)Cc5cccnc5)C[C@@H]34)cc2)cc1,.,.,-9.5,.,.,.,.,

# Compound activity: PubChem BioAssay, several laboratories
